From PubChem BioAssay (NCI)
This is part of a sample that, as a whole, favours compounds with a hit. Of some 79,000 tested, about 15% had one in any assay. Cut-off read from the data, not from the text of the source: active = growth inhibition above about 70%; inactive = the rest.

Columns and labels:
[1] = NCI Yeast Anticancer Drug Screen. Data for the rad50 strain (AID 155);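 note: 0% = growth of vehicle-only cultures of the same strain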; settings: S. cerevisiae rad50 strain growth inhibition; at 50.0 µM; active compounds read high
Outline: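 Readout: growth inhibition relative to vehicle-treated cultures. Compound exposure was carried out in a genetically defined yeast strain deficient in DNA damage repair.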

[2] = NCI Yeast Anticancer Drug Screen. Data for the mec2-1 strain (AID 157); settings: S. cerevisiae mec2-1 strain, at 50.0 µM, active compounds read high
Outline: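 Mutant yeast (mec2-1) grown with compound; growth inhibition relative to vehicle control reported.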

[3] = NCI Yeast Anticancer Drug Screen. Data for the sgs1 mgt1 strain (AID 161);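 note: 0% = growth of cultures given vehicle only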; settings: S. cerevisiae sgs1 mgt1 strain, at 50.0 µM, active compounds read high
Outline: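 This yeast growth screen uses a strain with defined DNA-repair lesions; compound-treated growth is compared with vehicle-treated growth.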

[4] = NCI Yeast Anticancer Drug Screen. Data for the cln2 rad14 strain (AID 165);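 note: 0% = growth equal to vehicle treated cultures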; settings: S. cerevisiae cln2 rad14 strain, at 50.0 µM, active compounds read high
Outline: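 Readout is yeast growth inhibition versus vehicle-treated controls, using a strain with cln2 and rad14 alterations exposed to compound.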

[5] = NCI Yeast Anticancer Drug Screen. Data for the bub3 strain (AID 167); settings: S. cerevisiae bub3 mutant strain, at 50.0 µM, active compounds read high
Outline: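 Readout: yeast growth inhibition, expressed relative to vehicle-only wells. The test organism is a mutant strain from a panel with lesions in DNA repair or checkpoint genes.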

[6] = NCI Yeast Anticancer Drug Screen. Data for the mlh1 rad18 strain (AID 175); settings: S. cerevisiae mlh1 rad18 strain growth inhibition; at 50.0 µM; active compounds read high
Outline: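 Genetically defined yeast (DNA repair-deficient) exposed to compounds; growth inhibition determined relative to vehicle.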

Measured: growth inhibition

Cc1cc(N(C)C)c([N+](=O)[O-])cc1C=O
inactive: [1] 5.9% | [2] 13.8% | [3] -13.3% | [4] -22.4% | [5] -24.9% | [6] -5.8%

O=C(C=C1CCCCC1)c1ccccc1
inactive: [1] 12.9% | [2] -6.35% | [3] 7.45% | [4] -6.2% | [5] 2.9% | [6] 5.25%

COC(=O)c1ccc(Cl)nc1
inactive: [1] 0.85% | [2] -8.6% | [3] -9.7% | [4] -6.75% | [5] -11.1% | [6] -10.3%

FC(F)/C=C\c1ccccc1
inactive: [1] 8.85% | [2] -4.55% | [3] -10.4% | [4] -19.8% | [5] -16.9% | [6] 6.9%

CC12CC3CC(O)(C1)CC(O)(C3)C2
inactive: [1] 7.25% | [2] -11.1% | [3] -1.45% | [4] 22.2% | [5] -8.3% | [6] 4.15%

CC1=CCCCC1
inactive: [1] 3.85% | [2] 2.8% | [3] -1.35% | [4] -5.1% | [5] 8.65% | [6] -7.25%

Cc1ccc(C)c2c(Cl)c3c(C)ccc(C)c3nc12
inactive: [1] -8.45% | [2] -4.65% | [3] 0.3% | [4] -29.4% | [5] -9.8% | [6] 7.25%

CC(C)(C)C(=O)OCN1CCOCC1
inactive: [1] -10.6% | [2] 10.9% | [3] 0.65% | [4] -47.8% | [5] -9.15% | [6] -10.2%

C/C=C/c1nc2c(c(=O)n(C)c(=O)n2C)n1C
inactive: [1] -8.05% | [2] -8.2% | [3] -6% | [4] -28.8% | [5] 0.95% | [6] 7%

CCCCCCNC1=C(OC)C(=O)C(NCCCCCC)=C(OC)C1=O
inactive: [1] -7.4% | [2] 7.9% | [3] 2.1% | [4] -54.9% | [5] 8.5% | [6] -13.6%

CCC(CC)C(=O)OC1CCCCC1C(C)C (stereo unspecified)
inactive: [1] 6.8% | [2] -3.5% | [3] -0.2% | [4] -13.6% | [5] 3.05% | [6] 0.35%

COC1=CC(=O)OC(c2ccccc2)(c2ccccc2)C1
inactive: [1] -3.6% | [2] -15.1% | [3] 8.8% | [4] 13% | [5] 13.6% | [6] -3.65%

CC(=O)OCC1OC(n2cc(F)c(=O)[nH]c2=O)C(NC(=O)N(CCCl)N=O)C(OC(C)=O)C1OC(C)=O (stereo unspecified)
inactive: [1] 2.4% | [2] -13.9% | [3] 12.8% | [4] 10.8% | [5] 0.9% | [6] -5.85%

CCCCCCCCC(=O)c1ccc(N=Nc2ccc(OCC)cc2)cc1
inactive: [1] -6% | [2] 12.9% | [3] -5.5% | [4] -8.55% | [5] 3.15% | [6] -14.8%

COC(=O)C1OC1(C)c1ccccc1 (stereo unspecified)
inactive: [1] 2.3% | [2] 4.6% | [3] -0.25% | [4] -0.35% | [5] -1.95% | [6] -2.55%

CC1(C)OC(=O)C=C[C@@]2(C)C1CC(=O)C1(C)C2CCC2(C)C(c3ccoc3)OC(=O)[C@H]3O[C@]321 (stereo partly specified)
inactive: [1] 2.55% | [2] -24.3% | [3] 11.3% | [4] 9.95% | [5] -7% | [6] -6.25%

CC(C)C(CC1CCCCC1)C(C)O (stereo unspecified)
inactive: [1] -7.65% | [2] -0.45% | [3] -14.6% | [4] -14.4% | [5] -9.35% | [6] -17.6%

COc1c(NC(=O)c2ccccc2Cl)cccc1[N+](=O)[O-]
inactive: [1] -1% | [2] 1.3% | [3] 13.8% | [4] -6.75% | [5] 16.9% | [6] 20.2%

COC(=O)c1nc(N)nc(C(=O)OC)c1C(=O)/C=C/c1ccccc1
inactive: [1] -4.2% | [2] -8.5% | [3] -21.5% | [4] -16.1% | [5] -26.4% | [6] -17.6%

NC1=NC(c2ccccc2)C2=C(N1)C(=O)N(c1ccc(Br)cc1)C2 (stereo unspecified)
inactive: [1] 43.3% | [2] -7.75% | [3] -2.45% | [4] -12.3% | [5] 7.7% | [6] -2.65%

CN(CC1NCCCC1O)C12CC3CC(CC(C3)C1)C2 (stereo unspecified)
inactive: [1] 0.5% | [2] -6.65% | [3] 12.4% | [4] 12% | [5] 7% | [6] -4.35%
